{
  "source": "PubChem BioAssay",
  "data": [
    {"target": "Follistatin (Homo sapiens) (UniProt P19883)", "sequence (P19883 whole entry, looked up)": "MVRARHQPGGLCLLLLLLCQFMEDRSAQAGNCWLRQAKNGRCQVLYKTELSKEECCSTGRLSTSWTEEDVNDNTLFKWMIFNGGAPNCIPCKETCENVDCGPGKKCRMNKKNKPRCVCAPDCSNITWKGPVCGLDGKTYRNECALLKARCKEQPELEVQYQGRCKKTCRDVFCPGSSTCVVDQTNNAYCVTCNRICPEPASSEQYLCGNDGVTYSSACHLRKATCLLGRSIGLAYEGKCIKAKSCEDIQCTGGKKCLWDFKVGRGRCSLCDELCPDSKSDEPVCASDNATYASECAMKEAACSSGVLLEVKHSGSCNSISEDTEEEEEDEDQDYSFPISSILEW", "experiment": "follistatin binders on small-molecule microarrays, primary screen, biochemical, small-molecule microarray, 635/667 nm fluorescence (AID 1132)", "details": "FST binding, 635 nm fluorescence, higher = more signal", "values": [
      {"smiles": "COc1ccc(CCN2C(=O)[C@@]3(c4ccc([N+](=O)[O-])cc4)CC(=O)N(CC45CC6CC(CC(C6)C4)C5)[C@@H]3c3ccc(CO)cc32)cc1", "composite z-score": 0.572},
      {"smiles": "C=CCN1C(=O)[C@@]2(Cc3ccccc3)N=C(c3ccc(OCCCO)cc3)O[C@H]2c2ccccc21", "composite z-score": 1.39},
      {"smiles": "CN1CCC(CCCO)=CC1C1CC1", "note": "(stereo unspecified)", "composite z-score": 0.803},
      {"smiles": "CC(C)N1CC=CC23O[C@@H]4/C=C\\CCCOC(=O)C4[C@H]2C(=O)N(CCCCCO)[C@@H]3C1=O", "note": "(stereo partly specified)", "composite z-score": -1.15},
      {"smiles": "COCCOC(=O)N1C(=O)[C@@]2(c3cc(C#CCC(C(=O)OC)C(=O)OC)ccc31)[C@H](C(=O)N1CCN(c3ncccn3)CC1)[C@H]1C(=O)O[C@H](c3ccccc3)[C@H](c3ccccc3)N1[C@@H]2c1ccc(O)cc1", "composite z-score": 0.51},
      {"smiles": "CCC(=O)[C@]12O[C@@]3([C@@H]4C(=O)OCC[C@@H]41)N(Cc1ccccc1)C(C)=C(C(=O)OC)[C@@H](c1ccccc1)N3C2=O", "composite z-score": -0.65},
      {"smiles": "COC(=O)[C@@]1(Cc2ccc(OC)cc2)[C@H]2c3cc(C(=O)N(C)C)n(Cc4ccc(C)c(F)c4F)c3C[C@H]2CN1C(=O)c1ccccc1", "composite z-score": -0.266},
      {"smiles": "COc1cc(CO)cc(I)c1O[C@H]1C=C(C(=O)NCCO)C[C@@H](NCCc2c[nH]c3ccccc23)[C@@H]1O", "composite z-score": 0.792},
      {"smiles": "Cc1ccc(N2C(=O)c3ccccc3[C@](C)(C(=O)O)[C@@H]2c2ccc(CO)cc2)nc1", "composite z-score": -1.04},
      {"smiles": "COC(=O)[C@@]1(Cc2ccccc2)[C@H]2c3cc(C(=O)N4CCCC4)n(CCN4CNCC4=O)c3C[C@H]2CN1C(=O)c1ccccc1", "composite z-score": 0.257},
      {"smiles": "CO[C@@H]1COC(=O)[C@H](C)NC(=O)CC=C[C@@H](C)[C@H](OC)COC(=O)[C@H](C)NC(=O)CC=C[C@H]1C", "composite z-score": 0.614},
      {"smiles": "C=C(COC)/C(=C/C[C@@H](OC(C)=O)c1cccc(OCCO)c1)c1cc(C(=O)OC)ccc1OC", "composite z-score": 0.954},
      {"smiles": "CCOC(=O)C[C@H]1[C@H](OC(=O)c2ccccc2-c2ccccc2)[C@@H](NC(=O)c2ccc(-c3ccccc3)cc2)c2cc(OCCCO)ccc2N1C(=O)Cc1ccc(OC)cc1", "composite z-score": 0.362},
      {"smiles": "[N-]=[N+]=NCc1ccccc1C[C@]1(C(=O)N2CCCCC2)N=C(c2ccc(OCCCO)cc2)O[C@H]1c1ccccc1CN=[N+]=[N-]", "composite z-score": 1.04},
      {"smiles": "CO[C@H]1COC(=O)[C@@H](OCc2ccccc2)C=C[C@H](C)[C@@H](OC)COC(=O)[C@H](OCc2ccccc2)C=C[C@@H]1C", "composite z-score": 0.266},
      {"smiles": "COCCOC(=O)N1C(=O)[C@@]2(c3cc(C#CCNC(N)=O)ccc31)[C@H](c1ccc(OCCO)cc1)N1[C@H](c3ccccc3)[C@H](c3ccccc3)OC(=O)[C@H]1[C@@H]2C(=O)Nc1nc2ccccc2s1", "composite z-score": 1.28},
      {"smiles": "CCOC(=O)C1=CC[C@@H](c2ccc(-c3ccc(OCc4ccccc4)cc3)c(OC)c2)N(S(=O)(=O)c2ccc(C)cc2)[C@H]1c1ccccc1", "composite z-score": 1.2},
      {"smiles": "Cc1ccc(S[C@]2(C(=O)O)CC(=O)N(Cc3ccccc3)[C@@H]2c2ccc(CO)cc2)cc1", "composite z-score": -0.256},
      {"smiles": "Cc1ccc(S[C@]2(C(=O)NC(C)C)CC(=O)N(Cc3cc(C(F)(F)F)cc(C(F)(F)F)c3)[C@@H]2c2ccc(CO)cc2I)cc1", "composite z-score": 0.623},
      {"smiles": "CO[C@@H]1COC(=O)[C@H](COCc2ccccc2)NC(=O)CC=C[C@@H](C)[C@H](OC)COC(=O)[C@H](COCc2ccccc2)NC(=O)CC=C[C@H]1C", "composite z-score": 0.59},
      {"smiles": "CCC1=C2CN(Cc3ccccc3Br)[C@@H]([C@@H](O)Cc3ccccc3)C2C=CCC1", "note": "(stereo partly specified)", "composite z-score": 0.651},
      {"smiles": "COCCOC(=O)N1C(=O)[C@@]2(c3cc(C#CCC(C(=O)OC)C(=O)OC)ccc31)[C@H](c1ccccc1OCCO)N1[C@H](c3ccccc3)[C@H](c3ccccc3)OC(=O)[C@H]1[C@@H]2C(=O)N1CCCCCCC1", "composite z-score": 1.51},
      {"smiles": "CO[C@@H]1COC(=O)[C@@H]2CCCN2C(=O)CC=C[C@@H](C)[C@H](OC)COC(=O)[C@@H]2CCCN2C(=O)CC=C[C@H]1C", "composite z-score": 1.34},
      {"smiles": "C=C(COC)/C(=C/C[C@H](OC(C)=O)c1ccc(OCCO)cc1)c1cnc2ccccc2c1", "composite z-score": 1.4},
      {"smiles": "CC(=O)Nc1ccc([C@H]2[C@H](C)CC[C@H]3C(=O)N4[C@@H](CC[C@@H](C)[C@@H]4c4ccc(NC(C)=O)cc4)C(=O)N32)cc1", "composite z-score": 1.19},
      {"smiles": "CN(C)CCCC[C@@H]1NC(=O)[C@@H]2C[C@H](C(=O)O)[C@H](c3ccc(O)cc3)N2C1=O", "composite z-score": 1.37},
      {"smiles": "C[C@@H]1CC[C@H]2C(=O)N3[C@@H](CC[C@@H](C)[C@@H]3c3cccc(N4CCOCC4)c3)C(=O)N2[C@H]1c1cccc(Br)c1", "composite z-score": 1.12},
      {"smiles": "CCCN1C(=O)[C@@]2(CCS(=O)(=O)c3ccccc3)N=C(c3ccc(OCCCO)cc3)O[C@H]2c2ccccc21", "composite z-score": 1.4},
      {"smiles": "O=C(O)[C@@H]1Cc2c([nH]c3ccccc23)[C@@H](c2ccccc2)N1", "composite z-score": 0.607},
      {"smiles": "C[C@@H]1CC[C@H]2C(=O)N3CCC[C@H]3C(=O)N2[C@H]1c1ccc(Br)cc1", "composite z-score": 0.162},
      {"smiles": "CCC#CCN(Cc1ccccc1Br)[C@H](/C=C/c1ccccc1)[C@@H](O)Cc1ccccc1", "composite z-score": -0.886},
      {"smiles": "[N-]=[N+]=NCc1ccccc1C[C@]1(C(N)=O)N=C(c2ccc(OCCCO)cc2)O[C@H]1c1ccccc1CN=[N+]=[N-]", "composite z-score": 1.01},
      {"smiles": "C=CCC(OC(C)=O)[C@@H]1[C@@H](N(Cc2ccc(-c3ccccc3)cc2)C(=O)c2ccc(-c3ccccc3)cc2)c2cc(OCCCO)ccc2N1C(=O)Cc1ccc(OC)cc1", "note": "(stereo partly specified)", "composite z-score": 0.856},
      {"smiles": "O=C1C[C@@](C(=O)NC2CC2)(c2ccc([N+](=O)[O-])cc2)[C@@H](c2ccc(CO)cc2I)N1CC12CC3CC(CC(C3)C1)C2", "composite z-score": 1.07},
      {"smiles": "Cc1ccc(N2C(=O)c3ccccc3[C@@H](C(=O)NCC(F)(F)F)[C@@H]2c2ccc(CO)cc2)nc1", "composite z-score": -2.06},
      {"smiles": "C=CC[C@]1(C(=O)O)N=C(c2ccc(OCCCO)cc2)O[C@H]1c1ccccc1", "composite z-score": -0.367}
    ]}
  ]
}
